Results as given in the supplement of paper PMC6555819.

Key:
Experiment in all cases: PBM binding z-score (relative to random genomic background probes); higher = stronger binding; sequences stand for … in GC…GCGATTGACAGCGTAGAATGAAGG
[1] = system: FXR:RXRa (NR concentration 270 nM, RXRa partner concentration 90 nM)
Outline: (§1)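 For binding z-scores, the reference was random background probes on custom Agilent 4×180K protein-binding microarrays. These arrays were incubated 1 h with ligand-free nuclear receptor dimers in PBS pH 7.4, 2% milk, 0.02% Triton X-100, 1 mM DTT, 0.2 mg/mL BSA and 0.4 mg/ml salmon testes DNA. Fluorescence was scanned after antibody detection of each partner (one per run) and regression-normalized.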

[2] = system: LXRa:RXRa (NR concentration 270 nM, RXRa partner concentration 90 nM)
Outline: as §1

[3] = system: LXRa homodimer (NR concentration 270 nM)
Outline: as §1

[4] = system: LXRb:RXRa (NR concentration 270 nM, RXRa partner concentration 90 nM)
Outline: as §1

[5] = system: LXRb homodimer (NR concentration 270 nM)
Outline: as §1

[6] = system: PPARa:RXRa (NR concentration 270 nM, RXRa partner concentration 90 nM)
Outline: as §1

[7] = system: PPARg:RXRa (NR concentration 180 nM, RXRa partner concentration 90 nM)
Outline: as §1

[8] = system: PPARg:RXRa 270nM:90nM, anti-RXR (NR concentration 270 nM, RXRa partner concentration 90 nM)
Outline: as §1

[9] = system: PPARg:RXRa 30nM:10nM, anti-RXR (NR concentration 30 nM, RXRa partner concentration 10 nM)
Outline: as §1

[10] = system: PPARg:RXRa 90nM:30nM, anti-RXR (NR concentration 90 nM, RXRa partner concentration 30 nM)
Outline: as §1

[11] = system: PPARg:RXRa DBDmut IVT, anti-RXR (DBD mutation: RXRa K156A/R161A, NR concentration 270 nM, RXRa partner concentration 90 nM)
Outline: as §1

[12] = system: PPARg:RXRa IVT, anti-PPARg (NR concentration 270 nM, RXRa partner concentration 90 nM)
Outline: as §1

[13] = system: PPARg DBDmut:RXRa IVT, anti-PPARg (DBD mutation: PPARg1 K132A/R137A, NR concentration 270 nM, RXRa partner concentration 90 nM)
Outline: as §1

[14] = system: PPARg DBDmut IVT, anti-PPARg (DBD mutation: PPARg1 K132A/R137A, NR concentration 270 nM)
Outline: as §1

[15] = system: PPARg homodimer (NR concentration 180 nM)
Outline: as §1

[16] = system: PXR:RXRa (NR concentration 270 nM, RXRa partner concentration 90 nM)
Outline: as §1

[17] = system: PXR homodimer (NR concentration 270 nM)
Outline: as §1

[18] = system: RARa:RXR (NR concentration 270 nM, RXRa partner concentration 90 nM)
Outline: as §1

[19] = system: RARa homodimer (NR concentration 270 nM)
Outline: as §1

[20] = system: RARb:RXRa (NR concentration 270 nM, RXRa partner concentration 90 nM)
Outline: as §1

Sequence	PBM binding z-score [1]	PBM binding z-score [2]	PBM binding z-score [3]	PBM binding z-score [4]	PBM binding z-score [5]	PBM binding z-score [6]	PBM binding z-score [7]	PBM binding z-score [8]	PBM binding z-score [9]	PBM binding z-score [10]	PBM binding z-score [11]	PBM binding z-score [12]	PBM binding z-score [13]	PBM binding z-score [14]	PBM binding z-score [15]	PBM binding z-score [16]	PBM binding z-score [17]	PBM binding z-score [18]	PBM binding z-score [19]	PBM binding z-score [20]
GCTAGATGGTCAGTAAAAGGTCACACACCGGTCG	3.28	4.21	4.31	4.17	0.588	4.58	2.79	3.94	1.99	3.21	0.38	2.57	0.624	-0.0918	3.76	4.83	0.89	5.65	2.5	4.43
ATATGGAGGTTACATCCGGGTCATTCAGGCTATG	2.99	5.32	1.94	3.8	0.764	3.79	3.01	2.85	0.871	1.91	2.72	3.63	1.46	0.791	2.15	4.57	2.76	4.94	0.676	2.88
ATAACAAGGTGATCGTGAGGTCGTTGATACTAAC	1.71	1.19	0.521	1.1	0.521	1.89	0.967	0.692	0.235	0.705	1.16	1.89	1.52	0.304	0.85	3.06	1.63	2.01	0.293	1.51
TAGCCTAGGTGATGCGGGCCAGTATAGTGTCGGC	-0.724	-0.891	-0.841	-1.2	-1.39	-0.486	-0.087	-0.902	-1.01	-0.934	-0.174	0.433	-0.831	-0.995	-1	-0.852	-0.76	-0.959	-0.718	-0.225
GCTAGCAGGCCATTTGGATCACTCAATGACGGGC	-0.129	-0.387	-0.841	-0.881	-0.721	-0.45	0.511	-0.386	-0.566	-0.739	0.765	0.13	-0.26	-0.878	-0.828	-0.802	-0.249	-0.562	-0.338	0.151
TAGCCTAGGTCATGCGGGCTAGTATAGTGTCGGC	3.65	2.96	0.103	1.54	-0.594	3.43	2.07	2.14	0.00724	0.957	1.62	2.81	-0.158	-0.27	0.331	1.07	-0.632	1.97	-0.868	3.86
ACTTACGGGTCAACGAGGTGATAGCACGCGTATA	6.81	4.17	0.0422	3.7	0.296	5.53	5.36	5	2.26	4.11	3.7	4.4	2.02	1.22	2.44	3.94	0.307	5.09	1.19	4.04
GCTAGCAGGCCATTTGGGTCACTCCATGACGGGC	-0.16	-0.308	-0.39	-0.515	-0.772	0.964	0.542	0.345	-0.692	-0.372	1.48	1.98	-0.282	-0.961	-0.247	0.113	-0.146	0.126	-0.604	1.39
ATATGTAGGTTATCCGGTCATTCAGTTTGCGCAT	1.83	2.69	4.12	1.78	1.15	3.71	5.51	5.16	2.68	4.49	7.35	6.98	1.53	1.86	0.982	1.65	1.86	1.65	0.474	2.19
TGAATGAGGTTAAAAGATCAGGGAACGTTGCAAA	2.41	2.05	-0.107	1.55	-0.114	3.8	2.57	3.45	1.49	2.53	1.14	2.17	0.743	0.45	0.137	1.26	0.0168	2.04	0.336	1.72
ATCTCTAGGTAACAAGTTCACTGAAAGAGAGGAC	1.15	1.44	1.22	1.56	0.913	2.74	2.49	2.9	1.37	2.56	3.4	3.15	1.22	1.68	1.6	2.83	2.82	2.02	0.943	2.18
TCAGACAGGTGTAGGTAACTCAGGTACGCAGTCG	0.401	1.02	0.205	0.34	-0.0818	0.643	0.472	1.78	3.54	2.76	2.33	0.315	0.327	-0.523	0.265	0.373	0.461	0.495	0.784	0.406
GCGACTGGCGCATCAGCAGGTTACCATAACTTAA	-0.425	-0.781	-0.313	-0.631	-1.19	-0.493	-0.0523	-0.785	-0.798	-0.75	-0.575	-0.748	-1.28	-1.31	-0.552	-0.518	-0.619	-0.34	-0.992	-1.03
AGTCAAAGTTCACTAGGTAACGTTAGATTCAGCT	5.17	5.24	3.17	2.95	1.04	4.7	7.15	6.57	3.45	6.1	2.64	4.82	1.46	1.15	2.91	3.95	2.61	3.1	0.915	4.65
ACTCGGAGGACAACGGTCAGAGCTACGCCAGTGA	0.0223	-0.221	-0.37	-0.773	-0.828	-0.354	0.852	0.638	-0.439	0.354	0.208	0.015	-0.698	-0.749	-0.201	-0.539	-0.446	-0.355	0.128	2
ATCGAAAGGTCGTGCGGTGAGTATACAGAAAGGC	5.34	4.25	0.222	3.12	1.5	4.84	3.25	3.58	1.04	2.23	0.148	1.68	0.719	0.4	3.06	3.2	0.322	3.75	0.484	3.7
TCTTGTAGATCAATAGAGGTTAAGAGAGTGCGCT	1.02	3.23	0.39	1.56	-0.263	1.97	0.0918	1.53	2.37	2.22	1.67	1.07	0.505	0.44	0.687	3.92	0.241	1.73	0.69	0.738
TCTATTAATTGAAGGGCAACCGACGAGTCCGTTT	0.489	1	1.77	0.808	0.497	1.16	0.0188	1.99	3.93	2.74	2.49	0.956	0.163	1.02	1.56	0.915	1.96	0.829	1.43	1.45
TCGAGTAGGTTATTCGGGGCATTCAGCCAACATA	1.16	1.05	0.0577	1.51	-0.7	1.69	0.35	1.19	1.13	1.07	3.04	2.49	-0.276	-0.446	-0.00227	0.948	0.669	0.746	-0.612	0.781
ATCTCTAGGTAACAAGTTCAGCGAAAGAGAGGAC	0.684	0.959	0.732	0.934	1.33	2.01	1.88	2.43	0.884	2.22	3.7	2.88	1.31	2.15	1.32	1.9	1.83	1.15	1.27	1.81
CCTATTAGTTGACCATATGGGCAACCGAAGCTCG	0.27	0.454	0.368	0.353	0.853	-0.034	0.453	0.317	-0.521	-0.00655	0.421	1.14	0.935	0.461	0.842	0.0373	0.489	0.314	1.68	0.652
AGAACGAGGGCACGCTGAATTGATAGCAGAGTAG	0.635	0.375	-0.408	0.0938	-0.694	1.92	2.24	2.02	0.73	1.04	4.42	4.08	0.656	0.0574	-0.00941	0.266	-0.373	0.746	-0.442	2.5
AGAACGAGGGCACGCTGAGTTGATAGCGGAGTAG	1.07	0.591	-0.337	0.0446	-0.975	1.83	1.78	1.71	-0.0619	0.703	4.05	3.75	0.375	0.0426	0.25	1.35	0.0475	0.611	0.00108	2.42
TAGCCTAGGTCAGATCGGGCCAGCATACGCTATA	2.37	0.982	-0.589	0.386	-0.807	1.52	0.739	0.901	-0.0521	0.135	0.377	1.4	-0.988	-0.801	0.0554	0.945	-0.628	1.3	-0.92	3.09
TTACCAAGGTGAAGTTCGTTGATCCCTCTGTAGA	1.07	1.09	-0.342	0.617	-0.644	1.98	1.16	2.35	0.877	2.05	2.04	2.68	0.229	0.131	0.308	1.23	0.329	0.86	-0.298	1.75
CATATAGGGTCAGCTAGGCCAGAGTAGGGACGGC	4.43	3.32	-0.142	2.24	0.223	4.44	3.29	3.31	0.812	2.26	2.06	2.63	1.01	0.805	1.9	2.17	-0.332	3.31	0.466	3.96
CCTTACGGGTCACGATGTTATAGCACGACGAGCG	5.82	3.85	0.154	3.42	-0.0634	5.51	6.19	5.77	3.09	4.59	3.85	4.86	0.952	0.0806	2.01	3.41	0.295	4.22	0.866	4.39
ATCTCTAGGTAAGACACAGTTCAGTGAAGAACGC	0.376	1.1	1.08	0.767	1.15	0.964	1.03	1.98	0.784	1.72	2.01	1.34	1.21	1.33	1.82	1.31	1.06	0.786	1.69	0.924
CCTTACGGGTCACTCCAAGTTATAGCATCGGAGT	4.3	4.77	0.264	2.99	0.193	4.54	3.18	3.68	1.12	2.66	3.33	3.23	0.816	0.0314	3.25	2.57	0.296	3.32	1.47	3.56
